This is an account of results in PubChem BioAssay (NCATS).

Experiment [1] relates to Zika virus NS2B-NS3 protease. As to the kind of experiment: Primary screen GU AMC qHTS for Zika virus inhibitors (AID 1347154). Note: nearly all actives have a fitted effect of over 70% in size. Note: potency is the fitted concentration of half-maximal effect. The essentials:
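Unlinked Zika NS2B hydrophilic domain/NS3 protease domain noncovalent complex (25 nM final) in 10 mM Tris-HCl pH 8.0, 0.01% Tween 20, with AMC peptide substrate. Fluorescence (ex 340, em 450 nm) change over 15 min, room temperature; percent inhibition fitted to 4-parameter Hill equation.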

Experiment [2] has as its system Zika virus NS2B-NS3 protease (unlinked complex). Put plainly: Primary screen GU Rhodamine qHTS for Zika virus inhibitors: Unlinked NS2B-NS3 protease assay (AID 1347159). Note: nearly all actives have a fitted effect of over 60% in size. The essentials: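 Percent inhibition derives from the 15-min fluorescence change (ex 480, em 540 nm), normalized to no-enzyme and no-inhibitor wells. Reactions contained 25 nM NS2B-NS3 complex and 1.5 microM substrate in 10 mM Tris-HCl pH 8.0.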
On the technique in general: In qHTS, concentration-response curves come from the screen itself.

For experiment [3], the system named is Zika virus NS2B-NS3 protease (linked construct). As to the kind of experiment: Primary screen NINDS Rhodamine qHTS for Zika virus inhibitors (AID 1347160). Note: nearly all actives have a fitted effect of over 55% in size. In outline: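 In 10 mM Tris-HCl pH 8.0 containing 0.01% Tween 20, linked NS2B-NS3 protease (25 nM final) is exposed to test compounds for 15 min. Cleavage of 1.5 microM Rhodamine110 substrate is tracked by fluorescence over 15 min.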

In experiment [4] the target is Lysine-specific demethylase 5B (Homo sapiens) (UniProt Q9UGL1). Put plainly: Optimization screen for KDM5B Histone Demethylases FDH coupled qHTS against the LOPAC library (AID 1347166). The essentials:
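KDM5BDeltaAP (200nM final) preincubated 10 min with compound, then 12.5uM H3K4Me3, 25uM a-ketoglutarate, ascorbate, Fe(II), NAD+ and FDH added; 50mM HEPES pH 7.5, 0.01% Tween-20. NADH fluorescence (340/450 nm) change over 30 min, room temperature.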

The nature of experiment [5]: Confirmatory screen NINDS Rhodamine qHTS for Zika virus inhibitors (AID 1347161). Note: series mostly up to about 110 µM; nearly all actives have a fitted effect of over 60% in size. The essentials: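 Purified NS2B-NS3 protease with the NS2B hydrophilic domain joined by a flexible linker (25 nM) in 10 mM Tris-HCl pH 8.0, 0.01% Tween 20, preincubated 15 min at RT with compound; Rhodamine110 peptide substrate 1.5 µM; fluorescence change over 15 min; 4-parameter Hill fit.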

The test system of experiment [6] is Zika virus NS2B-NS3 protease (linked). Put plainly: 384 well plate NINDS AMC confirmatory qHTS for Zika virus inhibitors (AID 1347163). Note: potency is the fitted concentration of half-maximal effect; nearly all actives have a fitted effect of over 50% in size. The note with it: Recombinant NS2B-NS3 protease, Ac-VKTGKR-AMC fluorescence. In outline: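 Linked NS2B-NS3 protease (final 5 nM, 30 nM or 60 nM) was preincubated with compounds (final up to 1 mM) for ~15 minutes. Ac-VKTGKR-AMC substrate (final 30 microM) then reacted for 25 minutes at room temperature in the dark. Fluorescence (ex 355/em 460 nm) was normalized to no-enzyme and no-inhibitor controls.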

The subject of experiment [7] is Zika virus NS2B-NS3 protease (linked construct). Put plainly: 384 well plate NINDS Rhodamine confirmatory qHTS for Zika virus inhibitors (AID 1347164).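 Note: fluorescence from protease cleavage of Ac-LKRR-rhodamine 110 substrate; top concentration of the series differs between compounds; nearly all actives have a fitted effect of over 65% in size.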 The essentials: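 Enzyme (final 5/30/60 nM) + cpd (DMSO), ~15 min; add Ac-LKRR-Rd 10 microM final; 25 min RT, dark; FI ex 485/em 538; normalized to no-enzyme, no-inhibitor ctrls; aprotinin intraplate ctrl.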

SMILES strings stand for the structures. Several values for one entry are separate records, joined by “and”; a condition that tells them apart may be missing. Equal values may be shown once. Results filed as inconclusive are left out. Where a call stands in place of a potency, no number is given. Activity calls are given as the source filed them. Calls come from the whole dose curve; as a rule, active = well fitted curve in the direction sought with a large enough effect; inconclusive = small, poorly fitted or top-dose-only effect, or another doubt; inactive = no such curve, though single readings can be large; an effect the other way counts as inactive or inconclusive.

Chain of Lysine-specific demethylase 5B (Homo sapiens) (Q9UGL1 whole entry, looked up): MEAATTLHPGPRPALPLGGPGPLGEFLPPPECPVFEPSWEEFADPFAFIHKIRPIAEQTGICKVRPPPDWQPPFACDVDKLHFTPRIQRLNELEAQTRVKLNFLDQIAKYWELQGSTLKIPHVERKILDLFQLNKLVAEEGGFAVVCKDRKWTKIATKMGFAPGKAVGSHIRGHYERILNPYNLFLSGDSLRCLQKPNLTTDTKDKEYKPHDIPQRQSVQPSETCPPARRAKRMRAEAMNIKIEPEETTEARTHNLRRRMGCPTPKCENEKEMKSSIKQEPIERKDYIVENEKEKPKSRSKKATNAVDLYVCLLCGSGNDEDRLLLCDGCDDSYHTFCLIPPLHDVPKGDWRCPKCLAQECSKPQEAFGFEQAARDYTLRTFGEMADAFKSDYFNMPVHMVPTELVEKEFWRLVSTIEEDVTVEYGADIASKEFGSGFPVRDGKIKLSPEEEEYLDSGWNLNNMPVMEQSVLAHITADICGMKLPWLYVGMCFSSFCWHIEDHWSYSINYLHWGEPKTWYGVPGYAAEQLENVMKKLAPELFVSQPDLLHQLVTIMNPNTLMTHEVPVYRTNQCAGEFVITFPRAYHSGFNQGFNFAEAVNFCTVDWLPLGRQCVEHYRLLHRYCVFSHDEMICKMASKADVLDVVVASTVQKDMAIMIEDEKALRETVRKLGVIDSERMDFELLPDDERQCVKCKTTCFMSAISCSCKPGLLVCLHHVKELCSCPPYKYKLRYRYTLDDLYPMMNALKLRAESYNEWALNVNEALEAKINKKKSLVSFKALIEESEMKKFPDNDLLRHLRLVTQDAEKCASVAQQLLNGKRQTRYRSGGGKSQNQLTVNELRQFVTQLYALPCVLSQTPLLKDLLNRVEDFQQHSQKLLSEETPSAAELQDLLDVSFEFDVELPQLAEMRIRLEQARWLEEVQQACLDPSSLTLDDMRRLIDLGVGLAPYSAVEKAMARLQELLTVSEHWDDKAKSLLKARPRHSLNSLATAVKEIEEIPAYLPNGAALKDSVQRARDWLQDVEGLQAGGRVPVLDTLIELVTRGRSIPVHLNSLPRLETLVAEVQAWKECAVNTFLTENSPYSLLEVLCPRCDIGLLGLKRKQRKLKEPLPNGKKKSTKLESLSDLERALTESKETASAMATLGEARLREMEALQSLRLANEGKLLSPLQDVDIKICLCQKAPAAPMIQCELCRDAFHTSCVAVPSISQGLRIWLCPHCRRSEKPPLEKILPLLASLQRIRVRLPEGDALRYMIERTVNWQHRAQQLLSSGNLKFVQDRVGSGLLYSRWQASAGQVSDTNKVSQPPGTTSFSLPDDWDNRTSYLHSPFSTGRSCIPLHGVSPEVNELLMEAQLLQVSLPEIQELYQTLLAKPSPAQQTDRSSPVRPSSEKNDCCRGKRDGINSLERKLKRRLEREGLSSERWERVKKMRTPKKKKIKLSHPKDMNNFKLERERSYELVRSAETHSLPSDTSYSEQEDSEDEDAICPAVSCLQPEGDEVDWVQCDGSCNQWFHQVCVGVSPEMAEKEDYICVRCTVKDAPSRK

Consider `Oc1cccc2cccnc12`, for which, in experiment [1], the Potency entry is “inactive”.

Regarding `CC1NCCOC1c1ccccc1` (centres undefined), the Potency result in experiment [1] is “inactive”.

With `CC(C)=CC1C(C(=O)OCc2cccc(Oc3ccccc3)c2)C1(C)C` (centres undefined), the Potency result in experiment [1] was “inactive”.

In the case of `C=C1CC[C@@]2(O)[C@H]3Cc4ccc(O)c5c4[C@@]2(CCN3CC2CC2)[C@H]1O5`, the Potency entry in experiment [1] was “inactive”.

Regarding `CC(=O)Nc1cc([As](=O)(O)O)ccc1O`, the Potency result in experiment [1] is “inactive”.

In the case of `FC(F)(F)c1cccc(C2=CCN(CCc3ccc4ccccc4c3)CC2)c1`, the Potency result in experiment [1] was “inactive”.

In the case of `O=C1CC[C@@]2(O)[C@H]3Cc4ccc(O)c5c4[C@@]2(CCN3CC2CC2)[C@H]1O5`, in experiment [1], the Potency result is “inactive”.

`CCC(C(N)=O)N1CCCC1=O` (centres undefined): the Potency result in experiment [1] was “inactive”.

With `CC[N+]1(C)CCCC(OC(=O)C(O)(c2ccccc2)c2ccccc2)C1` (centres undefined), the Potency result in experiment [1] was “inactive”.

Regarding `CCOP(=S)(OCC)Oc1cc(C)nc(C(C)C)n1`, the Potency result in experiment [1] is “inactive”.

Take `CNC(=O)c1ccc(N2C(=S)N(c3ccc(C#N)c(C(F)(F)F)c3)C(=O)C23CCC3)cc1F`: the Potency result in experiment [1], in experiment [2] and in experiment [3] was “inactive” each time.

For the compound `O=C(NC(O)C(Cl)(Cl)Cl)NC(O)C(Cl)(Cl)Cl` (centres undefined), the Potency result in experiment [1] was “inactive”.

Consider `C[C@]12CCC(=O)C(O)=C1CC[C@@H]1[C@@H]2CC[C@]2(C)C(=O)CC[C@@H]12`, for which the Potency result in experiment [1] was “inactive”. Besides, the call in experiment [4] was inactive.

As to `N[C@@H]1C[C@H]1c1ccccc1`, the Potency entry in experiment [1] was “inactive”.

For the compound `COC1(CS(=O)c2ccccc2)CCN(CCc2c[nH]c3ccc(F)cc23)CC1` (centres undefined), in experiment [1], the Potency entry was “inactive”.

Regarding `OCCOc1ccccc1`, the Potency entry in experiment [1] is “inactive”.

For the compound `CCCN1CCC[C@@H]2Cc3nc(N)ncc3C[C@H]21`, the Potency entry in experiment [1] was “inactive”. In addition, the call in experiment [4] was inactive.

Consider `CCC(COC(=O)c1cc(OC)c(OC)c(OC)c1)(c1ccccc1)N(C)C` (centres undefined), for which the Potency result in experiment [1] is “inactive”.

Turning to `O=C(O)c1ccc2[nH]cc(CCCCN3CC=C(c4ccccc4)CC3)c2c1`, the Potency result in experiment [1] was “inactive”.

With `CCN(CC)CCOC(=O)C(O)(c1ccccc1)c1ccccc1`, in experiment [1], the Potency result was “inactive”.

In the case of `c1ccc2c(c1)Nc1ccccc1S2`, the Potency result in experiment [1] was “inactive”.

Regarding `COc1ccc2c(c1OC)CN1CCc3cc4c(cc3C1C2)OCO4` (centres undefined), the Potency entry in experiment [1] was “inactive”.

In the case of `CCN(CC)CCN1C(=O)CN=C(c2ccccc2F)c2cc(Cl)ccc21`, the Potency entry in experiment [1] was “inactive”.

Take `CN(C)[C@@H]1C(=O)C(C(N)=O)=C(O)[C@@]2(O)C(=O)C3=C(O)c4c(O)cccc4[C@@](C)(O)[C@H]3C[C@@H]12`: the Potency result in experiment [1], in experiment [5] and in experiment [7] was “inactive” in each case. Besides, the Potency in experiment [6] is 224 µM (active).

As for `CC(C)NCC(O)c1ccccc1Cl` (centres undefined), in experiment [1], the Potency result is “inactive”.

Take `Clc1cccc(N2CCNCC2)c1`: in experiment [1], the Potency entry is “inactive”.

Take `NCCc1cc(O)c(O)cc1O`: in experiment [1], the Potency is 4.55 µM (active) and 21.2 µM (active).

Regarding `Oc1ccc(Cl)cc1Cc1ccccc1`, the Potency entry in experiment [1] is “inactive”.

On to `C#CCN(C)[C@H](C)Cc1ccccc1`, for which the Potency result in experiment [1] is “inactive”.

For `CCCC(C)(COC(N)=O)COC(=O)NC(C)C` (centres undefined), the Potency result in experiment [1] was “inactive”. Further, the outcome in experiment [4] was inactive.

As for `O=[N+]([O-])c1cc([As](=O)(O)O)ccc1O`, in experiment [1], the Potency entry is “inactive”.
